Screening results (PubChem)
Rows were chosen to be rich in hits. Some 4.1% of all compounds tested hit in one or more screens of this group.
ssDAF-12 act = activators of S. stercoralis DAF-12 nuclear receptor | HEK293 ssDAF-12/GRIP1 lit1-tk-luc reporter, luminescence; % of 3 µM dafachronic acid response | activation, % at 6.8 µM | hit rate 1% among 370,000 | AID 652126;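 active means activation above the mean over all tested compounds plus 3 SD, cut at about 0.9% in these data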;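 further: 0% = DMSO-only wells and 100% = 3 µM delta7-dafachronic acid wells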
DAX1 inh-1 = inhibitors of human orphan nuclear receptor DAX1 (NR0B1); hit rate 0.99% among 340,000; AID 504766; inhibition, % at 6.75 µM; HEK293 Gal4-DAX1 luciferase reporter, luminescence; P51843;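 active means inhibition above the mean over all tested compounds plus 3 SD, cut at about 4.2% in these data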;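 further: 0% = DAX1-transfected cells with DMSO and 100% = empty-vector control cells with DMSO; inhibition shows as a rise in luminescence from relieved DAX1 repression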
Target sequence (P51843 207-470 limits assumed): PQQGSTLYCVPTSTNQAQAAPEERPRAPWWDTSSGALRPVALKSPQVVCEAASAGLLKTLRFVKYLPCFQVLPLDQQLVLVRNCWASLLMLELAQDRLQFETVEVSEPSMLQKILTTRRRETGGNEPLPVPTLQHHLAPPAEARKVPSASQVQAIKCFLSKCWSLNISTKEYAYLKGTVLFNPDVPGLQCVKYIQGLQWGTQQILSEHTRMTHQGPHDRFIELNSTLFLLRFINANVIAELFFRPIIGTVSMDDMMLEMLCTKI
hgDAF12 agonist = agonists of H. glycines DAF-12 nuclear receptor | HEK293 GAL4-hgDAF12 UAS-luciferase reporter, agonist luminescence; normalized to butyrate control | AID 687014 | hit rate 1.8% among 370,000 | activation, % at 6.8 µM;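 active means activation above a cutoff set at the mean of all screened compounds plus 3 SD, cut at about 10% in these data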;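 further: 0% = DMSO wells and 100% = sodium butyrate wells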
hcDAF12 agonist = activates DAF-12 receptor from parasite H. contortus. AID 652067. hit rate 1.4% among 370,000. activation, % at 6.8 µM. HEK293 hcDAF-12 lit1-tk-luc reporter, luminescence; 0% DMSO, 100% Δ7-dafachronic acid;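 active means activation above the mean of all tested compounds plus 3 SD, cut at about 5.5% in these data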;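 further: 100% = response to 3 µM Δ7-dafachronic acid high control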
DAX1 inh-2 = DAX1 (NR0B1) inhibition, primary screen; HEK293T StAR-luciferase reporter, SF-1/DAX-1 repression relief; inhibition, % at 6.8 µM; hit rate 1.1% among 370,000; AID 652010;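 active means inhibition above the mean over all tested compounds plus 3 SD, cut at about 3.6% in these data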;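 further: 0% = DAX-1 cells with DMSO and 100% = cells lacking DAX-1 with DMSO; higher inhibition means more luminescence from relief of DAX-1 repression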
LXR ag = LXR-beta agonism as hcDAF-12 counter-screen; 3,400 tested, under 10 active; shares compounds with hcDAF12 agonist; HEK293 Gal4-LXR tk-luc reporter, luminescence, 24 h; normalized: DMSO 0%, positive control 100%; activation, % at 6.8 µM;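 active means mean percent activation of the reporter above a cutoff set as the average over tested compounds plus their standard deviation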
Target sequence (P55055 whole entry, looked up, the tested form may be a part): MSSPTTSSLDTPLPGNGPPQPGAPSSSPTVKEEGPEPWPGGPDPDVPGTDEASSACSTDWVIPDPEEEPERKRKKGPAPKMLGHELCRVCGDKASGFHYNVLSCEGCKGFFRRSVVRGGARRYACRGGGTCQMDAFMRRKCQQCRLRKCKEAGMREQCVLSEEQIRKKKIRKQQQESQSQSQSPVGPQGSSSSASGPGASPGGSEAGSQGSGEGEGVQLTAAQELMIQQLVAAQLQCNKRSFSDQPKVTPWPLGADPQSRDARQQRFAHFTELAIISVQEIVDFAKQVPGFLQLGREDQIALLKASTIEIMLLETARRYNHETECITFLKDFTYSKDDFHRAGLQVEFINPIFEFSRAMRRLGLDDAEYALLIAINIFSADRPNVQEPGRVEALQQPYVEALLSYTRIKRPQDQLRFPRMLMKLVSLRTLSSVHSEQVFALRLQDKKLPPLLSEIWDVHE
hcDAF12 ag = confirmation of H. contortus DAF-12 agonists; hit rate 61% among 3,400; AID 743032; activation, % at 6.8 µM; shares compounds with hcDAF12 agonist; HEK293 hcDAF-12 lit1-tk-luc reporter, luminescence; % of Δ7-dafachronic acid response;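 active means mean activation across triplicate tests above the threshold derived from the earlier primary screen, cut at about 5.5% in these data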;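 further: 0% = DMSO only wells and 100% = 3 µM Δ7-dafachronic acid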
* marks the source's active call; other numbers are inactive results; nt = not tested or not shown.

SMILES	ssDAF-12 act	DAX1 inh-1	hgDAF12 agonist	hcDAF12 agonist	DAX1 inh-2	LXR ag	hcDAF12 ag
Cc1c(C(=O)Nc2cccnc2Cl)oc2ccccc12	0.6	2.3	8.9	6.7*	1.1	1.3	6.8*
O=C(O)c1ccc(Cn2cnc3c(=O)[nH]cnc32)cc1	1.2*	1.2	0.9	10.2*	0.7	-0.3	-1.2
CCCNC(=O)C(Cc1ccccc1)NS(=O)(=O)c1cccc2nsnc12 (centres undefined)	-1.0	0.5	2.5	-0.2	-0.4	nt	nt
CC(=O)c1cccc(N=Nc2c(C)[nH]c3ccccc23)c1	1.4*	-0.2	-1.1	6.7*	-0.2	0.2	4.9
Cc1ccc(-c2cc(=O)c3cc(C)ccc3[nH]2)cc1	0.6	-1.7	8.0	7.0*	1.3	1.4	7.0*
CN1CCCN(C(=O)C2CCN(c3ncnc4c3sc3cccc(F)c34)CC2)CC1	-0.3	nt	3.6	1.1	-0.7	nt	nt
COc1ccc(C(=O)C2(C(=O)NC3CCCC3)CC(c3ccccc3C(F)(F)F)=NO2)cc1 (centres undefined)	-1.3	nt	2.6	-1.7	-0.3	nt	nt
COC(=O)c1cn(CCOc2ccccc2OC)c2ccccc12	-1.7	-1.7	-3.0	-2.0	-1.0	nt	nt
O=C(Nc1cccc(F)c1)c1ccc(-c2ccccc2C(F)(F)F)o1	-1.6	nt	0.2	-1.0	-0.3	nt	nt
Cn1ccnc1CN1CCC[C@]2(CC[C@H](CCC#N)O2)C1	-1.7	nt	-0.2	1.4	0.7	nt	nt
Clc1ncccc1-c1nnn(-c2ccccc2)n1	0.3	0.6	13.1*	6.8*	2.4	1.5	7.0*
O=C(NC(=S)NCc1cccnc1)c1ccccc1F	-0.5	4.1	0.5	-1.7	0.0	nt	nt
Cc1cccc(NC(=O)c2cnc3n(c2=O)CCS3)c1	-1.0	1.4	5.9	0.1	1.4	nt	nt
Cc1cc(/C=C2/C(=O)NN(c3ccccc3)C2=O)c(C)n1-c1ccc(O)cc1	-2.0	-1.7	-7.9	-4.3	-0.9	nt	nt
CCOC(=O)C1CCN(C(=O)C(C)(C)NC(=O)Nc2ccc(Cl)cc2Cl)CC1	-1.2	nt	-2.8	-1.0	nt	nt	nt
Cn1cccc1/C=C1\CCc2ccccc2C1=O	0.5	-3.8	9.9	10.1*	3.0	1.5	11.1*
COc1ccccc1C(=O)Nc1nnc(-c2ccc(F)cc2)s1	-0.5	-0.8	2.9	4.0	0.6	nt	nt
CC(=O)c1cccc(NC(=O)c2ccc(NS(C)(=O)=O)cc2)c1	-1.1	0.4	-2.3	-1.7	-0.3	nt	nt
COC(=O)c1cccc(Cn2ccc3ccc(-c4ccc5ccn(C(=O)C6CCC6)c5c4)cc32)c1	-1.1	nt	-3.2	0.0	-1.6	nt	nt
O=C(Nc1nccs1)C1Cc2ccccc2CN1S(=O)(=O)c1ccc(F)cc1 (centres undefined)	0.8	0.8	11.6*	10.7*	3.2	0.8	7.7*
CCc1ccc(OCc2nc(-c3ccccn3)no2)c(Br)c1	1.0*	-1.4	8.4	7.7*	7.1*	1.5	6.4*
Cc1cnc(NC(=O)C2COc3ccccc3O2)s1 (centres undefined)	-0.7	-3.1	3.9	9.2*	1.0	1.1	7.2*
C#CCN1C(=O)[C@]2(NCCc3c2[nH]c2ccc(OC)cc32)c2cc(F)ccc21	-0.7	nt	2.5	-1.8	-0.8	nt	nt
Cc1cccn2cc(-c3ccc(F)cc3)nc12	1.8*	1.9	11.5*	12.5*	3.9*	1.9	9.7*
CSc1ccc(CNC(=O)Cc2ccc(NC(=O)C3=C(C)OCCS3)cc2)cc1	0.2	-0.5	7.7	7.1*	-1.9	0.9	6.5*
SMILES	ssDAF-12 act	DAX1 inh-1	hgDAF12 agonist	hcDAF12 agonist	DAX1 inh-2	LXR ag	hcDAF12 ag
COC(=O)[C@]12C[C@H](CC(=O)NCCCN3CCCC3=O)C(=O)N(Cc3ccc(Cl)cc3Cl)C1=C[C@H](C1CCCC1)O[C@@H]2C	-1.6	nt	-2.8	-1.4	-1.1	nt	nt
O=C(Nc1ccccc1Cl)c1csc(-c2cccnc2)n1	2.8*	5.0*	9.0	7.6*	0.0	0.2	6.7*
COC(=O)c1sc(NC(=O)c2oc3ccccc3c2C)nc1C	0.7	0.4	8.0	8.2*	1.2	0.7	4.6
CC(=O)N/C(N)=N/c1nc(=O)c2ccccc2s1	0.1	2.6	3.4	0.8	0.9	nt	nt
Cc1cccc(-c2cc3nc(C)cc(C)n3n2)c1	1.6*	0.9	7.6	8.6*	2.6	1.4	10.7*
Cc1ccc(C(=O)Oc2coc(CSc3ncccn3)cc2=O)cc1[N+](=O)[O-]	-1.3	nt	-1.3	-1.2	nt	nt	nt
Cc1nccn1CC(=O)N/N=C/c1c[nH]c2ccccc12	-0.9	2.1	2.5	8.3*	-0.1	-0.1	-0.6
COC(=O)C1CN(Cc2cn(Cc3ccc(Cl)cc3)nn2)CCS(=O)(=O)N1Cc1ccc(F)cc1 (centres undefined)	-1.0	nt	-3.7	-3.2	-1.0	nt	nt
O=C(Nc1ccccc1)Nc1cccc2nsnc12	2.3*	2.5	8.8	8.9*	3.0	1.2	12.2*
Brc1ccc(-c2nc(N/N=C/c3cccnc3)c3ccccc3n2)cc1	1.6*	0.7	13.1*	11.0*	1.2	1.6	13.8*
Cc1c(C(=O)Nc2ccccn2)oc2c(Cl)cccc12	2.0*	3.5	2.1	8.8*	0.1	0.2	6.5*
CCOC(=O)C1CCCN(C(=O)Cc2c(C(=O)O)[nH]c3ccccc23)C1 (centres undefined)	-0.3	1.0	0.3	6.8*	0.1	-0.2	2.6
CC(C)(C)n1ncc2c(=O)n(CC(=O)NCCc3ccccc3)cnc21	-0.5	2.1	2.2	-1.0	1.2	nt	nt
Nc1cccc(C2=Nc3cccc4cccc(c34)N2)c1	0.4	-0.1	3.8	8.5*	0.6	-0.2	5.7*
CC1CCCCN1C(=O)c1cc(-c2ccc(Cl)c(Cl)c2)on1 (centres undefined)	-0.9	1.3	6.7	-1.1	0.4	nt	nt
Cc1ccc2c(c1)C(CS(=O)(=O)NCCc1ccccc1)NC2 (centres undefined)	-1.3	nt	0.1	-2.2	-0.8	nt	nt
Nc1ccccc1N=Nc1ccccc1N	0.6	1.0	9.7	6.7*	1.1	1.1	9.2*
COc1cc(N=Nc2cccc(S(N)(=O)=O)c2)c2ccccc2c1N	0.3	2.9	-1.9	9.2*	-0.2	0.2	2.7
COc1ccc(S[C@]2(C(=O)N3CCCC3)CC(=O)N(C(=O)C3CC3)[C@@H]2c2ccc(OC)cc2)cc1	-0.8	nt	1.4	-1.0	-1.8	nt	nt
C=CCN1[C@@H](Cc2ccccc2)COc2cc(F)ccc2S1(=O)=O	-1.7	nt	1.8	-1.7	-2.0	nt	nt
COC(=O)C1CN(Cc2cn(Cc3ccccc3)nn2)CCS(=O)(=O)N1Cc1ccc(F)cc1 (centres undefined)	-0.6	nt	-0.7	-3.1	-1.8	nt	nt
COC(=O)C1CN(Cc2ccccc2)CCS(=O)(=O)N1Cc1cn(Cc2ccc(Cl)cc2)nn1 (centres undefined)	-1.0	nt	0.5	-0.6	-1.0	nt	nt
Cc1c(-c2ccccn2)c(=O)[nH]n1-c1ccc(F)cc1	1.8*	1.6	25.6*	14.6*	4.2*	1.6	15.2*
COc1ccc(C)cc1N(CC(=O)N1CCCC1)S(C)(=O)=O	-0.6	0.9	1.1	2.9	-0.8	nt	nt
